Unmarked numbers belong to inactive results. Inconclusive results are not listed. Activity calls are given as the source filed them. Unless noted, calls follow the shape of the full dose curve.

Experiment [1] can be described thus: Nuclear factor erythroid 2-related factor 2/antioxidant responsive element (Nrf2/ARE) small molecule agonists: qHTS cell viability counter screen in human keratinocytes (AID 1919968; active = well fitted curve in the direction sought with a large enough effect in the repeat runs; an effect the other way counts as inactive or inconclusive; also: nearly all actives have a fitted effect of over 55% in size). The essentials: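 In human HaCaT keratinocytes stably expressing an ARE-driven luciferase, compound exposure lasted 23 h at 37 C under 5% CO2. Viable cells are quantified with a protease-based fluorogenic reagent (CellTiter-Fluor) read 1 h after addition.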
A general note: In qHTS, concentration-response curves come from the screen itself.

A short description of experiment [2]: Nuclear factor erythroid 2-related factor 2/antioxidant responsive element (Nrf2/ARE) small molecule agonists: luciferase reporter gene qHTS assay in human keratinocytes (AID 1919969). Also: nearly all actives have a fitted effect of over 35% in size. Also: potency is read from the fitted curve at half-maximal effect.
For experiment [3], the target named is Gonadotropin-releasing hormone receptor (Homo sapiens) (UniProt P30968). The experiment in a line: Human gonadotropin-releasing hormone receptor (GnRHR) small molecule agonists, calcium flux assay in GnRHR-HEK293 cells (AID 1920063). Also: nearly all actives have a fitted effect of over 35% in size. The essentials: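 Intracellular calcium rise is the read-out: engineered human GnRHR HEK293 cells, dye-loaded, are exposed to DMSO-dissolved compounds and fluorescence at Ex/Em 480/540 is tracked for 3 min.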
Chain of Gonadotropin-releasing hormone receptor (Homo sapiens) (P30968 whole entry, looked up): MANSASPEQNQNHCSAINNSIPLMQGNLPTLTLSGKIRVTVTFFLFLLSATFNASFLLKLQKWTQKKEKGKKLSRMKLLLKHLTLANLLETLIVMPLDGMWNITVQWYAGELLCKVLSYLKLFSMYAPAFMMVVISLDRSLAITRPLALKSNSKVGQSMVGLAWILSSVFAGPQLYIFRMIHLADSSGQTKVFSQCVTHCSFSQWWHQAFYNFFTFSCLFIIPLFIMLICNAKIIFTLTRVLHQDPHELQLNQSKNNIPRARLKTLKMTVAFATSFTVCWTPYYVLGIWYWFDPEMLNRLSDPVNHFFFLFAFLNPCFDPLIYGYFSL
Background: Calcium flux is commonly read through the fluorescence of an indicator in the cells.

For experiment [4], the target named is KiSS-1 receptor (Homo sapiens) (UniProt Q969F8). The experiment in a line: Human kisspeptin (KISS1R) small molecule agonists, calcium flux assay in KISS1R-HEK293 cells (AID 1920064; active = well fitted curve in the direction sought with a large enough effect in the repeat runs; an effect the other way counts as inactive or inconclusive). The essentials: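 Concentration-response testing used 15 concentrations in triplicate on human KISS1R-expressing HEK293 cells. Calcium-dependent fluorescence (Ex/Em 480/540) was followed kinetically for 3 min after compound transfer.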
Chain of KiSS-1 receptor (Homo sapiens) (Q969F8 whole entry, looked up): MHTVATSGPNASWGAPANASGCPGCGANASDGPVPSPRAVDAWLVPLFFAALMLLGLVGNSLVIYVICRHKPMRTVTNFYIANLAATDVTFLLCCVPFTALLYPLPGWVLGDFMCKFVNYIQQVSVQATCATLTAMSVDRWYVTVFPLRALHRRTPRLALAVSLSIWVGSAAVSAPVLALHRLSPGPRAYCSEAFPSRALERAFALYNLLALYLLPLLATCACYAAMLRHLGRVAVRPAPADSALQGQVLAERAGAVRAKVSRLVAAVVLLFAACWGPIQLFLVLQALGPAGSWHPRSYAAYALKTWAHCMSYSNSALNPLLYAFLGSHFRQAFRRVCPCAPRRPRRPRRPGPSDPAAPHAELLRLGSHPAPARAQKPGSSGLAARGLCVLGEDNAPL

Experiment [5] in a line: G protein-coupled receptor (GPCR) small molecule agonists, calcium flux assay: HEK293 wild type cell line counter screen (AID 1920065). The essentials:
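Fluorescence intensity signals activation. After overnight (18 h) culture and a 1 h calcium dye load at 37 C, compounds are added by pin tool and the plate read at 480/540 nm for 3 min in 1 s steps.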

Experiment [6] is described as follows: p53 small molecule agonists, cell-based qHTS assay with human liver microsomes: qHTS cell viability counter screen (AID 1963579). Also: nearly all actives have a fitted effect of over 45% in size. The essentials:
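Metabolically activated exposure: compounds, human liver microsomes and NADPH (0.5 mg/mL final apiece) were added to p53RE-bla cells seeded 5 h earlier, left 16 h at 37 C, and then assessed for viability by CellTiter-Glo luminescence.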

The nature of experiment [7]: p53 small molecule agonists, cell-based qHTS assay with rat liver microsomes: qHTS cell viability counter screen (AID 1963580). Also: nearly all actives have a fitted effect of over 45% in size. The essentials: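 After the beta-lactamase ratio was read, CellTiter-Glo was added to the same wells and luminescence measured at 30 min; cells had been treated 16 h at 37 C with compounds, rat liver microsomes and NADPH (0.5 mg/mL final each).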

Experiment [8] is described as follows: p53 small molecule agonists, cell-based qHTS assay: qHTS cell viability counter screen (AID 1963581). Also: nearly all actives have a fitted effect of over 45% in size. The essentials:
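Luminescence from CellTiter-Glo, reflecting ATP content, serves as the cytotoxicity measure; it is taken after the 2 h reporter substrate step in HCT-116 p53RE-bla cells dosed for 16 h at 37 C.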

The target of experiment [9] is 5-hydroxytryptamine receptor 2A (Homo sapiens) (UniProt P28223). The experiment in a line: 5-hydroxytryptamine receptor 2A (HTR2A) small molecule antagonists, cell-based qHTS assay (AID 1963586). Also: nearly all actives have a fitted effect of over 45% in size. The essentials:
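CHO cells stably expressing human HTR2A were plated for 18 h at 37 C, then loaded with calcium dye for 1 h. Compounds were preincubated 5 min at room temperature before DOI (4 nM solution) was added. Kinetic fluorescence was read for 3 min.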

Experiment [10] shares this target. Description: 5-hydroxytryptamine receptor 2A (HTR2A) small molecule agonists, cell-based qHTS assay (AID 1963587). Also: nearly all actives have a fitted effect of over 30% in size. The essentials: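 CHO cells stably expressing human HTR2A, plated 18 h, loaded with calcium dye 1 h at 37 C. Agonist mode: compounds added and intracellular calcium fluorescence recorded kinetically for 2 min at 1 sec intervals.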
Experiment [11] deals with Muscarinic acetylcholine receptor M1 (Homo sapiens) (UniProt P11229). Description: Cholinergic receptor muscarinic 1 (CHRM1) small molecule antagonists, cell-based qHTS assay (AID 1963588). Also: nearly all actives have a fitted effect of over 40% in size. Also: potency is read from the fitted curve at half-maximal effect. The essentials:
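Compounds were tested at 15 concentrations in three independent runs. Dye-loaded CHRM1-CHO cells were exposed 5 min at room temperature before stimulation by acetylcholine added at 50nM. Intracellular calcium was read kinetically on FDSS for 3 min.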

Experiment [12] shares this target. Description: Cholinergic receptor muscarinic 1 (CHRM1) small molecule agonists, cell-based qHTS assay (AID 1963589). Also: nearly all actives have a fitted effect of over 35% in size. The essentials: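 Fluorescent calcium dye reports M1 activation in stably transfected CHO cells. Compounds, 15 concentrations, added after 1 h dye loading at 37 C; kinetic reading at 1 sec intervals.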
Experiment [13] is described as follows: cAMP Responsive Elements (CRE) small molecule agonists, cell-based qHTS assay (AID 1963590). The essentials: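 Compound exposure lasted 3 h at 37 C/5% CO2 in CRE-bla HEK 293T cells grown in assay medium with 10% dialyzed FBS and 25 mM HEPES. Reporter signal came from LiveBLAzer B/G FRET substrate, 2 h, room temperature.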
Experiment [14] is described as follows: cAMP Responsive Elements (CRE) small molecule antagonists, cell-based qHTS assay (AID 1963591; active = well fitted inhibition curve with a large enough effect in the signal ratio in the repeat runs, not every such curve was filed as active; the % refers to the signal ratio). The essentials: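 Stimulation used NKH477 at a final 0.25 uM for 3 h in compound-treated CRE-bla HEK293T cells, seeded 18 h beforehand. Reporter activity was measured with LiveBLAzer B/G FRET substrate after 2 h at room temperature.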
The target of experiment [15] is Beta-2 adrenergic receptor (Homo sapiens) (UniProt P07550). Description: Adrenergic beta2 receptor (ADRB2) small molecule antagonists, cell-based qHTS assay (AID 1963592). Also: nearly all actives have a fitted effect of over 50% in size. Also: potency is read from the fitted curve at half-maximal effect. As to activity change, negative = inhibition: series mostly up to about 92 µM. The essentials:
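Assay format: CHO-ADRB2 cells, 18-20hr seeding at 37C/5% CO2, then compound plus 1nM isoproterenol agonist mix for 0.5hr RT. Homogeneous time-resolved fluorescence cAMP detection after 1hr, expressed as 665/615 nm ratio.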

For experiment [16] the target is unchanged. The experiment in a line: Adrenergic beta2 receptor (ADRB2) small molecule agonists, cell-based qHTS assay (AID 1963593).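 Also: CHO cells stably overexpressing human ADRB2.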 The essentials: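 CHO cells stably over-expressing ADRB2 were plated overnight at 37C, then dosed with compounds plus a stimulation mix containing 100uM IBMX and 25uM Ro-20-1724 for 0.5hr at room temperature. cAMP was measured by HTRF competition, 1hr.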

Experiment [17] has as its target D(2) dopamine receptor (Homo sapiens) (UniProt P14416). Description: Dopamine D2 receptor (DRD2) small molecule agonists, cell-based qHTS assay (AID 1963594). Also: nearly all actives have a fitted effect of over 35% in size. The essentials:
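HEK293 cells stably expressing human DRD2, pre-treated with PDE inhibitor Ro20-1724 (0.1 mM final) and compound 10 min at room temperature, then stimulated with NKH477 (200nM […]) for 30 min. cAMP read by HTRF (665/620 nm).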

The nature of experiment [18]: p53 small molecule agonists, cell-based qHTS assay with rat liver microsomes (AID 1963578). The essentials:
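Agonist mode in p53RE-bla reporter cells, with compounds co-incubated 16 h at 37 C alongside 0.5 mg/mL rat liver microsomes and 0.5 mg/mL NADPH (final), followed by a 2 h LiveBLAzer detection step.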

Experiment [19] can be described thus: p53 small molecule agonists, cell-based qHTS assay (AID 1963582; active = well fitted activation curve with a large enough effect in the signal ratio in the repeat runs, not every such curve was filed as active; the % refers to the signal ratio). The essentials:
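After plating, p53RE-bla cells sat 5 h in the incubator; compounds or DMSO vehicle were pinned in; a 16 h incubation at 37 C followed; FRET substrate was added and, 2 h later at RT, fluorescence was measured.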

Experiment [20] deals with D(2) dopamine receptor (Homo sapiens) (UniProt P14416). Description: Dopamine D2 receptor (DRD2) small molecule antagonists, cell-based qHTS assay (AID 1963595; active = well fitted inhibition curve with a large enough effect in the signal ratio in the repeat runs, with a control signal flat; the % refers to the signal ratio). The essentials: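 HEK293 cells stably expressing DRD2 were preincubated with 0.1 mM Ro20-1724, then with compound for 10 min at room temperature. Cells were stimulated with 200 nM NKH477 plus 12 nM quinpirole for 30 min, and cAMP was read by HTRF.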
Chain of D(2) dopamine receptor (Homo sapiens) (P14416 whole entry, looked up): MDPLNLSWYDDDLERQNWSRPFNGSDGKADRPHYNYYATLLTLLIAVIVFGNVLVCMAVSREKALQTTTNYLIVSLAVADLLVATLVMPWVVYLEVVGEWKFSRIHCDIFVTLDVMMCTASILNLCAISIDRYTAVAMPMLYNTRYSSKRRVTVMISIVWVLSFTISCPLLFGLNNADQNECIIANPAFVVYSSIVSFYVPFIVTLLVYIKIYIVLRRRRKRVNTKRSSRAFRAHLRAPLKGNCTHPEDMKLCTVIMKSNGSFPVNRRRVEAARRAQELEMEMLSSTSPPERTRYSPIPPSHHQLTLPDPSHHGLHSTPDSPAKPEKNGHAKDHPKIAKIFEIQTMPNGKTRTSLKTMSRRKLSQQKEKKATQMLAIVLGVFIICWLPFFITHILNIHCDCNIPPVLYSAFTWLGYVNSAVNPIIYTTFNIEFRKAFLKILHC
% is scaled to controls: 0 for no effect and ±100 for the full control effect.

Chain of 5-hydroxytryptamine receptor 2A (Homo sapiens) (P28223 whole entry, looked up): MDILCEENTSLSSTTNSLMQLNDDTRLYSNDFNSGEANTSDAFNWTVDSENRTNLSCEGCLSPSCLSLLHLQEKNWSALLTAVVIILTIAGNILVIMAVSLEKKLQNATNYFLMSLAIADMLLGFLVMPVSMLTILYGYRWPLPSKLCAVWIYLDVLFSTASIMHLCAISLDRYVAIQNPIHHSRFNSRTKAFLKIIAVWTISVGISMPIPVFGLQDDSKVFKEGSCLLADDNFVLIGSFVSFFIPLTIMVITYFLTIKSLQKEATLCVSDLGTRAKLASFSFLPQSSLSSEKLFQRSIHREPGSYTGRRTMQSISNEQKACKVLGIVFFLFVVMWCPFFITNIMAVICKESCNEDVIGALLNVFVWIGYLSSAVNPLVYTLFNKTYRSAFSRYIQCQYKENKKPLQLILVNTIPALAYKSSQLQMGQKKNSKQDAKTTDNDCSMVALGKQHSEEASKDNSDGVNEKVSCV
Chain of Beta-2 adrenergic receptor (Homo sapiens) (P07550 whole entry, looked up): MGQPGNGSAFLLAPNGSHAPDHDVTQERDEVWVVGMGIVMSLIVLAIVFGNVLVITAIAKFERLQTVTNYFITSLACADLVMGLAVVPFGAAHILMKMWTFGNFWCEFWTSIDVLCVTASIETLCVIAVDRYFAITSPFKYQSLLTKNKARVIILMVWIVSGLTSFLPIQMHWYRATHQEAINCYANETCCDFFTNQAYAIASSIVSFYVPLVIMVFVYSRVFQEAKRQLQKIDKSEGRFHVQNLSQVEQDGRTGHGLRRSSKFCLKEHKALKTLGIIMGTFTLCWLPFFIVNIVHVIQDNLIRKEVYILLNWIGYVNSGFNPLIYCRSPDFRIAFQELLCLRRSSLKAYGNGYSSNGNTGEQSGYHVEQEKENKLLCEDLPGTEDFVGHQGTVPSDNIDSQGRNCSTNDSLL
Chain of Muscarinic acetylcholine receptor M1 (Homo sapiens) (P11229 whole entry, looked up): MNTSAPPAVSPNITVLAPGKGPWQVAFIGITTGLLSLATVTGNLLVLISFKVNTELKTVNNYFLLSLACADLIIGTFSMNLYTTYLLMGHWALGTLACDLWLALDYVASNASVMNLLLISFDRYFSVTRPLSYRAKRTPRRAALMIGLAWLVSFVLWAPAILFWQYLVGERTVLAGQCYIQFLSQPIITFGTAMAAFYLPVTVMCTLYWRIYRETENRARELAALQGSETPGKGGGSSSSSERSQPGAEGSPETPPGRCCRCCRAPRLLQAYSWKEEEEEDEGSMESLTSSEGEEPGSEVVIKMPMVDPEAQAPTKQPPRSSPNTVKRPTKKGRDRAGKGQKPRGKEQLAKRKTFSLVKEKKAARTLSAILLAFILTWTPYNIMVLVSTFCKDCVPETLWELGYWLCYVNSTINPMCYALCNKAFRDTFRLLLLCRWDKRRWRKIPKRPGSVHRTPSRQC

With `CC(C)c1ccc2cc(C(C)C)ccc2c1`, the Potency entry in experiment [1], in experiment [3], in [4], in [5], in [6] and in experiment [7] was “inactive” in each case. Also, the Potency entry in experiment [8], in experiment [9], in experiment [10], in [11], in experiment [12] and in experiment [13] was “inactive” in each case. Also, the Potency result in experiment [14], in experiment [15], in experiment [16] and in [17] was “inactive” throughout. Moreover, the Potency in experiment [2] is 48.6 µM (active).

Regarding `CN(C)CCCN(C)C`, the figures for the activity change, negative = cytotoxicity in [1], in experiment [7] and in experiment [8] were 3.36% [at 8.39 µM], 0.34% [at 5.99 µM] and -23% [at 5.99 µM], respectively. Moreover, in experiment [2], the activity, positive = activation was -12.5% [at 8.39 µM]. For the same compound, the activity change in experiment [3] is -0.775% [at 5.22 µM, hits give high values]. Also, the activation was -0.798% [at 6.97 µM] in experiment [4]; -1.22% [at 5.23 µM] in experiment [5]; 5.56% [at 5.99 µM] in experiment [18]; 3.48% [at 5.99 µM] in experiment [19]; -0.769% [at 7.02 µM] in [10]; -0.0477% [at 6.97 µM] in experiment [12]. The activity, negative = inhibition in [11] was 1.9% [at 5.58 µM]. In addition, the activity change, negative = inhibition was -6.12% [at 8.39 µM] in experiment [14], 3.37% [at 8.39 µM] in [15] and 3.98% [at 8.38 µM] in [20].

With `Cc1c(NC(=O)c2cccnc2)c(=O)n(-c2ccccc2)n1C`, the Potency entry in experiment [1], in experiment [2], in [3], in [4], in experiment [5] and in [6] was “inactive” in each case. Further, the Potency result in experiment [7], in experiment [8], in experiment [19], in experiment [10], in [11] and in experiment [12] was “inactive” throughout. Also, the Potency entry in experiment [13], in [14], in [15], in experiment [16], in [17] and in [20] was “inactive” each time.

As to `Clc1ccc2nsnc2c1NC1=NCCN1`, the Potency entry in experiment [1], in experiment [2], in experiment [3], in [4], in experiment [5] and in experiment [18] was “inactive” in each case. The Potency result in [7], in experiment [8], in experiment [19], in experiment [9], in [10] and in experiment [11] was “inactive” each time. Further, the Potency entry in experiment [12], in experiment [13], in [14], in experiment [15], in experiment [16] and in experiment [17] was “inactive” each time. The Potency entry in experiment [20] was “inactive”.

Turning to `CC/C=C\CCOC(C)OCC` (stereo not drawn), the Potency entry in experiment [1], in experiment [2], in [3], in [4], in experiment [5] and in experiment [18] was “inactive” throughout. Moreover, the Potency entry in [7], in experiment [8], in experiment [9], in experiment [10], in [11] and in experiment [12] was “inactive” in each case. For the same compound, the Potency entry in [13], in experiment [14], in experiment [15], in experiment [17] and in experiment [20] was “inactive” in each case.

In the case of `CCCCN`, the Potency entry in [1], in experiment [3], in experiment [4], in experiment [5], in experiment [6] and in experiment [7] was “inactive” each time. Further, the Potency result in experiment [8], in [19], in [9], in [10], in experiment [11] and in experiment [12] was “inactive” throughout. For the same compound, the Potency entry in experiment [13], in [14], in [15], in experiment [17] and in experiment [20] was “inactive” throughout. In experiment [2], the Potency is 36.3 µM (active).

For the compound `NC(=O)Cn1c(=O)cc(CCN2CCN(c3nccc4sccc34)CC2)c2ccc(F)cc21`, the Potency result in experiment [1], in experiment [2], in [3], in experiment [4], in experiment [5] and in [18] was “inactive” each time. Besides, the Potency result in experiment [7], in experiment [8], in [10], in [12], in experiment [17] and in experiment [20] was “inactive” each time. In addition, the Potency was 23.7 µM (active) in [11] and 27.3 µM (active) in experiment [15].
